Compounds with a hit are over-represented: about 2.3% of the library has one in this group of screens.
Bim-Mcl-1 – human Bim-Mcl-1 interaction inhibition. Q07820. Bead-based flow cytometry, Bim peptide-Mcl-1 binding. inhibition, % at 10 µM. hit rate 0.1% among 190,000. AID 1009; in the data active = inhibition above about 40%;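 note: 0% = no compound tracer wells and 100% = peptide blocker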
Target sequence (Q07820 whole entry, looked up): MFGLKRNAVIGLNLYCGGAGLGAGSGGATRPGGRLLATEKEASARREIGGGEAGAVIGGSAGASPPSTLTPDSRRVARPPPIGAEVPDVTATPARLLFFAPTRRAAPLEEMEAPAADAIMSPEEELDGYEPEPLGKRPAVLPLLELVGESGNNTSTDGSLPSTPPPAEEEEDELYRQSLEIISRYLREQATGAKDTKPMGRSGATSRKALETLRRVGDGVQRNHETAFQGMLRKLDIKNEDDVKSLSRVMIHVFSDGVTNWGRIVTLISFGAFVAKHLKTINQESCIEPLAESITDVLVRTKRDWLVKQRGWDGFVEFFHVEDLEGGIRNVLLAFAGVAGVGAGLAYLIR
Mcl1 Noxa PPI – Mcl-1/Noxa interaction inhibition. hit rate 1.5% among 220,000. TR-FRET Mcl-1/Noxa peptide binding, 2 h. AID 1022. inhibition, % at 21.7 µM;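 active = compounds that cut the protein-peptide binding signal by more than 50% relative to plate controls in a single-dose test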;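 note: His-tagged Mcl-1 with rhodamine Noxa BH3 peptide and terbium anti-His antibody; 0% = Mcl-1 plus Noxa peptide wells and 100% = peptide-only wells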
Bcl-xL primary – Bcl-xL (human) inhibition | hit rate 0.7% among 320,000 | GST-Bcl-xL / FITC-Bim BH3 peptide fluorescence polarization | inhibition, % at 10.9 µM;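 active = inhibition above the mean of all tested compounds plus 3 SD, cutoff set per campaign, cut at about 30% in these data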;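 note: 0% = DMSO wells and 100% = unlabeled Bim-BH3 peptide competitor; inhibitors lower millipolarization by displacing the labeled peptide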
MCL1 BIM primary – inhibitors of human MCL1 binding to BIM-BH3 peptide; hit rate 0.68% among 320,000; inhibition, % at 10.9 µM; GST-MCL1 / FITC-Bim-BH3 fluorescence polarization;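 active = inhibition above the mean inhibition of all tested compounds plus 3 SD, set per campaign, cut at about 40% in these data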;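 note: 0% = DMSO wells and 100% = unlabeled Bim-BH3 peptide control; higher means more loss of mP so more displacement of Bim peptide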
Mcl1 Bid PPI – Mcl-1/Bid interaction inhibition | inhibition, % at 21.7 µM | TR-FRET Mcl-1/Bid-Dy647 peptide binding, 1536-well | hit rate 0.97% among 220,000 | Q07820;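 active = compounds that cut the binding signal by more than half at the single screening dose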;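 note: His-tagged Mcl-1 with europium anti-His antibody binding Bid BH3 peptide; 0% = Mcl-1 plus peptide wells and 100% = peptide-only wells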
GLD-1 TGE inh – GLD-1-TGE RNA interaction inhibition (C. elegans); hit rate 0.44% among 320,000; inhibition, % at 5.96 µM; purified GLD-1 + fluorescein TGE RNA, fluorescence polarization;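 active = percent inhibition above a per-plate cutoff, the plate mean of test compounds plus 3 SD, cut at about 30% in these data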;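 note: 0% = DMSO wells with GLD-1 and probe and 100% = wells lacking GLD-1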
BCLXL inh confirm – counter-screen for MCL1 inhibitors: confirmation of human Bcl-xL inhibitors; hit rate 54% among 1,700; inhibition, % at 10.9 µM; shares compounds with MCL1 BIM primary; GST-Bcl-xL / FITC-Bim BH3 peptide FP binding;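 active = inhibition above a cutoff equal to the mean inhibition of all tested compounds plus 3 SD, cut at about 30% in these data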;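 note: 0% = DMSO wells and 100% = unlabeled Bim BH3 control peptide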
MCL1 inh confirm – confirmation of human MCL1 and BIM-BH3 interaction inhibitors; inhibition, % at 10.9 µM; AID 2168; GST-MCL1 / FITC-Bim-BH3 fluorescence polarization; shares compounds with MCL1 BIM primary; hit rate 61% among 1,700;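 active = inhibition above the average of all tested compounds plus 3 SD, cut at about 40% in these data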;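 note: 0% = DMSO wells and 100% = unlabeled Bim-BH3 control peptide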
Starred values were filed as active, the others as inactive; · = not tested or not shown; + = active, no number.

SMILES | Bim-Mcl-1 | Mcl1 Noxa PPI | Bcl-xL primary | MCL1 BIM primary | Mcl1 Bid PPI | GLD-1 TGE inh | BCLXL inh confirm | MCL1 inh confirm
NC(=O)Cn1c(=O)n(Cc2ccco2)c(=O)c2c3c(sc21)CCCCC3 | -1.0 | 64.2* | 33.8* | 77.2* | -17.8 | 5.9 | 31.4* | 76.5*
O=c1cc(-c2ccccc2)c2ccc(O)cc2o1 | · | · | -3.6 | 0.0 | · | 10.8 | · | ·
COc1ccc2c(c1)nc(NCCCO)n2Cc1ccccc1 | · | 1.5 | 4.6 | 2.9 | -55.3 | -0.5 | · | ·
N#Cc1c(N)sc(=S)c2c1CCCC2 | 1.0 | 29.1 | 141.5* | 159.7* | -8.0 | 101.8* | 62.2* | 91.7*
O=C(O)CCCNc1cc(N2CCN(C(=O)c3ccco3)CC2)c2noc3c2c1C(=O)c1ccccc1-3 | · | · | 134.8* | 156.9* | · | 98.6* | 192.6* | 163.6*
Nc1ccc(N)c(C(=O)O)c1 | · | 92.4* | 57.8* | 101.0* | 97.6* | 21.1 | 72.0* | 111.8*
COc1ccc(C(=O)CC(SCC(NC(C)=O)C(=O)O)c2ccc(Cl)cc2)cc1OC (stereo unspecified) | · | · | 1.6 | 1.8 | · | -2.5 | · | ·
N#CC1=C(N)SC(N)=C(C#N)C1c1ccoc1 | -4.0 | 41.0 | 67.2* | 80.4* | -28.2 | 21.4 | 4.0 | -3.6
CC(C)CN(C(=O)COC(=O)CCC(=O)c1ccc(Cl)cc1)c1c(N)n(Cc2ccccc2)c(=O)[nH]c1=O | · | · | -0.6 | 1.6 | · | -4.7 | · | ·
COc1ccc(Cl)cc1NS(=O)(=O)c1cccc(C(=O)NCCCN2CCCC2=O)c1 | · | · | 5.8 | 5.1 | · | 3.6 | · | ·
O=C(NCC1CCCO1)c1cc(-c2ccco2)nc2ccccc12 (stereo unspecified) | 2.0 | 41.7 | 54.7* | 66.6* | -53.0 | 39.2* | 11.8 | 24.2
O=C(OCC(O)COc1ccccc1)c1ccc([N+](=O)[O-])cc1 (stereo unspecified) | · | · | 5.1 | -1.4 | · | -2.8 | · | ·
Cc1cccc(NC(=O)CNC(=O)CCc2nc3sc4c(c3c(=O)[nH]2)CCCC4)c1C | · | · | 22.3 | 43.0* | · | -11.4 | 34.3* | 67.3*
CCCCc1ccc(NC(=O)C(=O)NCCN2CCN(Cc3ccc([N+](=O)[O-])cc3)CC2)cc1 | 0.0 | 13.6 | -0.5 | -2.5 | 2.9 | -4.7 | · | ·
O=C(O)C1Nc2ccc(Br)cc2C2C=CCC12 (stereo unspecified) | · | · | 78.6* | 100.5* | · | 6.8 | 66.8* | 107.0*
CCOC(=O)C1Nc2ccc(Br)cc2C2C=CCC12 (stereo unspecified) | · | · | 24.8 | 44.3* | · | 8.8 | 9.2 | 9.2
COc1ccc(C(CNC(=O)Nc2ccccc2)N2CCN(C)CC2)cc1 (stereo unspecified) | · | · | -1.0 | 46.3* | · | 0.1 | 6.6 | 12.8
COc1ccc(N2CCC(CNC(=S)Nc3cc(C)cc(C)c3)C2)cc1 (stereo unspecified) | · | 10.9 | 8.4 | 6.1 | -147.6 | 8.4 | · | ·
CC(=O)Nc1ccc(S(=O)(=O)N(C)CC(=O)N/N=C/c2ccncc2)cc1 | · | · | -3.6 | -12.2 | · | -5.4 | · | ·
CCc1nnc(NC(=O)c2cc(-c3ccccn3)nc3ccccc23)s1 | 1.0 | 24.1 | 7.2 | 6.4 | 16.1 | -1.0 | · | ·
COc1ccc(CCNC(=O)CNCCc2ccc(F)cc2)cc1 | · | · | -1.6 | -0.3 | · | -3.6 | · | ·
O=C(CSc1nnc(-c2ccco2)c(-c2ccco2)n1)Nc1ccccc1 | -1.0 | 89.6* | 24.6 | 59.6* | 23.1 | 6.1 | 34.4* | 83.2*
N#Cc1cc2c(=O)n3ccccc3nc2n(Cc2ccco2)c1=NC(=O)c1ccco1 | 3.0 | 11.4 | 54.4* | 75.2* | -31.6 | 23.4 | 14.5 | 12.2
Cn1nc(-c2ccc(Cl)cc2)nc2c(=O)n(C)c(=O)nc1-2 | -3.0 | 4.1 | 90.3* | 95.8* | 0.7 | 78.4* | 94.3* | 120.6*
COc1ccc(C(CNC(=O)Nc2ccc(Cl)cc2)N2CCN(C)CC2)cc1 (stereo unspecified) | · | · | 0.6 | -0.1 | · | 6.0 | · | ·
CC1CN(C(=O)COC(=O)Cc2c(Cl)cccc2Cl)CC(C)O1 (stereo unspecified) | · | · | · | · | · | 1.2 | · | ·
